Measured values reported in PubChem BioAssay (Tox21).
Several values for one entry are separate records, joined by “and”; a condition that tells them apart may be missing. Identical values can stand only once. Unmarked numbers belong to inactive results. Records with an inconclusive call do not appear. Where a call stands in place of a potency, no number is given. Activity calls are given as the source filed them. Unless noted, calls follow the shape of the dose curve; as a rule, active = well fitted curve in the direction sought with a large enough effect in the repeat runs; inconclusive = weak or mixed curves; inactive = no such curve, though single readings can be large; an effect the other way counts as inactive or inconclusive.

Key:
[1] = qHTS assay to identify small molecule agonists of the androgen receptor (AR) signaling pathway in the presence of an antagonist - cell viability counter screen (AID 1259379); also: nearly all actives have a fitted effect of over 25% in size; also: potency is read from the fitted curve at half-maximal effect
In short: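 Cells: MDA-kb2 (MMTV-luc, AR and GR elements), 3,000/well, 5 hr settle. Added: nilutamide 3.0uM final, then compounds (15 conc.). Incubation: 16 hr, 37C, no CO2. Read-out: CellTiter-Fluor, 1 hr, fluorescence.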

[2] = qHTS assay to identify small molecule agonists of the estrogen receptor beta (ER-beta) signaling pathway - cell viability counter screen (AID 1259380); also: nearly all actives have a fitted effect of over 30% in size; also: potency is read from the fitted curve at half-maximal effect
In short: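 HEK293T ER-beta-UAS-bla; 2% CS-FBS; 6 hr pre-plate, 16 hr cpd at 37C/5% CO2; LiveBLAzer read first, then CellTiter-Glo 30 min RT, luminescence.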

[3] = target: Androgen receptor (Homo sapiens) (UniProt P10275); experiment: qHTS assay to identify small molecule agonists of the androgen receptor (AR) signaling pathway in the presence of an antagonist (AID 1259381; calls by dose curve; also: nearly all actives have a fitted effect of over 15% in size; also: potency is read from the fitted curve at half-maximal effect)
Sequence of Androgen receptor (Homo sapiens) (P10275 whole entry, looked up): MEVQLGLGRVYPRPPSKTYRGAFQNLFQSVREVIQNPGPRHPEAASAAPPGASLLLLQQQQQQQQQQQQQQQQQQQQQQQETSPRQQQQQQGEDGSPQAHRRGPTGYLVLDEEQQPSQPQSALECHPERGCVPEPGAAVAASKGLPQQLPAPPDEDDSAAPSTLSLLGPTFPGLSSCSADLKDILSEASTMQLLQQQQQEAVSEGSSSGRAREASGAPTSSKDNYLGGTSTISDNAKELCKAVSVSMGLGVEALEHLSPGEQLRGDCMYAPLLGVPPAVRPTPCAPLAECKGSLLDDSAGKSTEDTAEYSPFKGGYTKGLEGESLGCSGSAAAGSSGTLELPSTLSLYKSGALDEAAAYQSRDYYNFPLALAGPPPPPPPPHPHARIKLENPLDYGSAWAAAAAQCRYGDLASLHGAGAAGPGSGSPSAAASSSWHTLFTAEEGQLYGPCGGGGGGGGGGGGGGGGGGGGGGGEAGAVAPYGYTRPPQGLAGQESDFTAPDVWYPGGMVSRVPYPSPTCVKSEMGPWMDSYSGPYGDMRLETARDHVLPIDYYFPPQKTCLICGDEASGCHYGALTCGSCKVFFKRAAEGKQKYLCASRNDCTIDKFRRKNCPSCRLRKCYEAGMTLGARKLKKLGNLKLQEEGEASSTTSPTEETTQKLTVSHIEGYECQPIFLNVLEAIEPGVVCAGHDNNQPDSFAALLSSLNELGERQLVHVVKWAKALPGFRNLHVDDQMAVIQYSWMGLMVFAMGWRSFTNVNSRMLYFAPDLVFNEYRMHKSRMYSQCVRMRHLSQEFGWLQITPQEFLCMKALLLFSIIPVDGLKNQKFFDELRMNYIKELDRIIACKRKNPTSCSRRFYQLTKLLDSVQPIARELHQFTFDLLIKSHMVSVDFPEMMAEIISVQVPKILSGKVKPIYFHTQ
In short: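 MDA-kb2 cells, 3,000/well, rested 5hr at 37C/0% CO2 → nilutamide 3.0uM final or buffer → compounds, 15 conc. → 16hr at 37C → ONE-Glo, 30min RT → luminescence.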

[4] = qHTS assay to identify small molecule antagonists of the estrogen receptor beta (ER-beta) signaling pathway - cell viability counter screen (AID 1259382); also: nearly all actives have a fitted effect of over 55% in size; also: potency is read from the fitted curve at half-maximal effect
In short: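 Cells: ER-beta-UAS-bla HEK293T, 2,000/well, 2% CS-FBS, 6 hr settle. Cpd + E2 (1nM final), 16 hr, 37C/5% CO2. Bla FRET substrate 2 hr RT, then CellTiter-Glo 30 min RT, luminescence.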

[5] = target: Estrogen receptor (Homo sapiens) (UniProt P03372); experiment: qHTS assay to identify small molecule agonists of the estrogen receptor alpha (ER-alpha) signaling pathway in the presence of an antagonist (AID 1259383; calls by dose curve; also: nearly all actives have a fitted effect of over 15% in size; also: potency is read from the fitted curve at half-maximal effect; as to activation: top concentration of the series differs between compounds)
Sequence of Estrogen receptor (Homo sapiens) (P03372 whole entry, looked up): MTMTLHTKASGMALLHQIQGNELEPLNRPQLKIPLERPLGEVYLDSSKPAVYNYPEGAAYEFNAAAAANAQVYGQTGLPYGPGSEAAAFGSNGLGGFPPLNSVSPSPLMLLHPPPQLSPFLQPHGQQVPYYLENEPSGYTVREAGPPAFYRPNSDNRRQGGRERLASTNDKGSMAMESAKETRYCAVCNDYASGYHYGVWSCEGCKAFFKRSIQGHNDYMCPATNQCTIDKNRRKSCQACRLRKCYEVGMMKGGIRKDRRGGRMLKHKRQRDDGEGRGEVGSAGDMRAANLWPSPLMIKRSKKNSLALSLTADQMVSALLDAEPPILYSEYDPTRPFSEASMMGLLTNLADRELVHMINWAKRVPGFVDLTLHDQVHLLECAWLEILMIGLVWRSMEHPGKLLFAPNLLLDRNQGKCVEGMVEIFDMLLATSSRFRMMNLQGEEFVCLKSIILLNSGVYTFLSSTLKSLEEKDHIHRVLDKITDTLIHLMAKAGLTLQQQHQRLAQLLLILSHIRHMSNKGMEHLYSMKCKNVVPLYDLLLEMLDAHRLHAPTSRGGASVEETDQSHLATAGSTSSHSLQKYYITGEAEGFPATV
In short: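 VM7Luc4E2, endog. ER-alpha + 4×ERE-luc; charcoal-stripped FBS, phenol red-free, 5 d; 24hr plating; +10.0nM ICI-182,780 (final); cpds 15 conc, 22hr, 37C/5% CO2; ONE-Glo luminescence.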

[6] = target: Thyrotropin receptor (Homo sapiens) (UniProt P16473); experiment: qHTS assay to identify small molecule antagonists of the thyroid stimulating hormone receptor (TSHR) signaling pathway (AID 1259385; calls by dose curve; also: nearly all actives have a fitted effect of over 20% in size)
Sequence of Thyrotropin receptor (Homo sapiens) (P16473 whole entry, looked up): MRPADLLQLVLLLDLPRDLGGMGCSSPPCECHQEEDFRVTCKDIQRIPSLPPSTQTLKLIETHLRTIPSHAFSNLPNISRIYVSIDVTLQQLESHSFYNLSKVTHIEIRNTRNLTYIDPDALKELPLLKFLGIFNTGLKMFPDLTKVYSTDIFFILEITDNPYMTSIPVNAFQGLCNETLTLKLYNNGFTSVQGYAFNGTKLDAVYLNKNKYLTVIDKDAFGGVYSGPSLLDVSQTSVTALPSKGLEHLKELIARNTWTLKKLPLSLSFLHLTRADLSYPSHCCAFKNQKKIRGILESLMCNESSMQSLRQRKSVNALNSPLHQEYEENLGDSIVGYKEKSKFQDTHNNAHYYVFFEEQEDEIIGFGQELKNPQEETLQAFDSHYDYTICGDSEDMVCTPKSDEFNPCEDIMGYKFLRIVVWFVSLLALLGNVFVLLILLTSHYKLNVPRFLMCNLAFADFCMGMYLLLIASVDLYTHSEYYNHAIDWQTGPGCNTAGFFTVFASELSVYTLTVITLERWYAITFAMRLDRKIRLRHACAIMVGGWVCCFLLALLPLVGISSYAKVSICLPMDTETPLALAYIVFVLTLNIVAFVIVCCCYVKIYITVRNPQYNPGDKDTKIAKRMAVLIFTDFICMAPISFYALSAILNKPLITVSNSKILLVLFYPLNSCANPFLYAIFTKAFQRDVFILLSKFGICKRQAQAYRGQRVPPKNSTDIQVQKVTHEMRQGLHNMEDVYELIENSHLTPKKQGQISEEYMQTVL
In short: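 TSHR-HEK293 cells (800/well) plated 18 h, then compounds with Ro20-1724 and TSH at 1.5 ng/mL final, 30 min at room temperature. cAMP quantified by HTRF (cAMP-d2/anti-cAMP-cryptate, 1 h); 15 concentrations in triplicate.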

[7] = qHTS assay to identify small molecule antagonists of the progesterone receptor (PR) signaling pathway - cell viability counter screen (AID 1346798); also: nearly all actives have a fitted effect of over 50% in size; also: potency is read from the fitted curve at half-maximal effect
In short: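 In the same plates used for the beta-lactamase readout, cell viability of compound- and R5020-treated PR-UAS-bla HEK293T cells (16 hr, 37C) was assessed by CellTiter-Glo luminescence.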

[8] = qHTS assay to identify small molecule agonists of the progesterone receptor (PR) signaling pathway - cell viability counter screen (AID 1346799; calls by dose curve; also: potency is read from the fitted curve at half-maximal effect; nearly all actives have a fitted effect of over 45% in size)
In short: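 Multiplexed viability read: CellTiter-Glo luminescence, 30 min RT, following LiveBLAzer FRET measurement on PR-UAS-bla HEK293T cells exposed to compounds 16 hr.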

[9] = qHTS assay to identify small molecule agonists of the TGF-beta/Smad signaling pathway - cell viability counter screen (AID 1346829); also: nearly all actives have a fitted effect of over 45% in size; also: potency is read from the fitted curve at half-maximal effect
In short: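 SBE-bla HEK 293T cells plated overnight, compound exposure 5 hr at 37 C. Viability read in the same wells by CellTiter-Glo luminescence after 30 min at room temperature, following the beta-lactamase read.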

[10] = target: Thyrotropin-releasing hormone receptor (Homo sapiens) (UniProt P34981); experiment: qHTS assay to identify small molecule antagonists of the thyrotropin-releasing hormone receptor (TRHR) signaling pathway (AID 1346877; active = well fitted inhibition curve with a large enough effect in the repeat runs, not every such curve was filed as active; also: series mostly up to about 51 µM)
Sequence of Thyrotropin-releasing hormone receptor (Homo sapiens) (P34981 whole entry, looked up): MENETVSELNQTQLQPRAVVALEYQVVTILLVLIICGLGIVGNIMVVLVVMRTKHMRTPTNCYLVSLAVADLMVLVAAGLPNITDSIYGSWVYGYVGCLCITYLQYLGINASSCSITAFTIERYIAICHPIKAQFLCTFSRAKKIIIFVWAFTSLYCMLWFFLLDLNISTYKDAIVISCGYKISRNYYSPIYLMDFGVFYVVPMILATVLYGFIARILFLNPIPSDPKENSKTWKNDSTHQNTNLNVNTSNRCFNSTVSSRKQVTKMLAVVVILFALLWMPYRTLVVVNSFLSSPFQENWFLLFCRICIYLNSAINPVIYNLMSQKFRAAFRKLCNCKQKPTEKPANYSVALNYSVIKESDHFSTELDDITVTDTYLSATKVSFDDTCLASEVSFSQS
In short: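 Intracellular calcium fluorescence, read kinetically every second over 3 min, reports TRH-evoked signalling in HEK293 cells carrying TRHR. Test compounds were added 5 min ahead of a 1 nM TRH challenge.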

[11] = target: Thyrotropin-releasing hormone receptor (Homo sapiens) (UniProt P34981); experiment: qHTS assay to identify small molecule agonists of the thyrotropin-releasing hormone receptor (TRHR) signaling pathway (AID 1346891; calls by dose curve; also: series mostly up to about 58 µM)
In short: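 Readout was intracellular calcium fluorescence in TRHR-Hek293 cells. Cells were incubated 18 h, dye-loaded 2 h at 37 °C, and treated with compound in agonist mode.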

[12] = Human pregnane X receptor (PXR) small molecule agonists, qHTS cell viability counter screen (AID 1346977); also: nearly all actives have a fitted effect of over 50% in size; also: potency is read from the fitted curve at half-maximal effect
In short: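 In each well, the PXR reporter HepG2 line was checked for viability: CellTiter-Fluor reagent added 23hr post-dosing, fluorescence read after 1hr incubation at 37C.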

[13] = qHTS assay to identify small molecule agonists or antagonists of the thyroid stimulating hormone receptor (TSHR) signaling pathway - wild type cell line counter screen (AID 1259384; calls by dose curve)
In short: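 Wild-type Hek293 cells, 800/well, 18 h at 37C, then compound with Ro20-1724 for 30 min RT. cAMP by HTRF (cAMP-d2/anti-cAMP cryptate), 1 h RT, fluorescence read. 15 concentrations, triplicates.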

[14] = qHTS assay to identify small molecule agonists of the estrogen receptor alpha (ER-alpha) signaling pathway in the presence of an antagonist - cell viability counter screen (AID 1259386);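 also: cells exposed to compounds for 22 h at 37 °C before the viability read; nearly all actives have a fitted effect of over 30% in size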; also: potency is read from the fitted curve at half-maximal effect
In short: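 VM7Luc4E2, stripped-serum pre-culture 5 d; 24hr plating; +ICI-182,780 10.0nM final; cpds 15 conc, 22hr, 37C/5% CO2; CellTiter-Fluor added at 21hr, fluorescence 1hr later.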

[15] = target: Progesterone receptor (Homo sapiens) (UniProt P06401); experiment: qHTS assay to identify small molecule agonists of the progesterone receptor (PR) signaling pathway (AID 1346784; calls by dose curve; also: nearly all actives have a fitted effect of over 30% in size)
Sequence of Progesterone receptor (Homo sapiens) (P06401 whole entry, looked up): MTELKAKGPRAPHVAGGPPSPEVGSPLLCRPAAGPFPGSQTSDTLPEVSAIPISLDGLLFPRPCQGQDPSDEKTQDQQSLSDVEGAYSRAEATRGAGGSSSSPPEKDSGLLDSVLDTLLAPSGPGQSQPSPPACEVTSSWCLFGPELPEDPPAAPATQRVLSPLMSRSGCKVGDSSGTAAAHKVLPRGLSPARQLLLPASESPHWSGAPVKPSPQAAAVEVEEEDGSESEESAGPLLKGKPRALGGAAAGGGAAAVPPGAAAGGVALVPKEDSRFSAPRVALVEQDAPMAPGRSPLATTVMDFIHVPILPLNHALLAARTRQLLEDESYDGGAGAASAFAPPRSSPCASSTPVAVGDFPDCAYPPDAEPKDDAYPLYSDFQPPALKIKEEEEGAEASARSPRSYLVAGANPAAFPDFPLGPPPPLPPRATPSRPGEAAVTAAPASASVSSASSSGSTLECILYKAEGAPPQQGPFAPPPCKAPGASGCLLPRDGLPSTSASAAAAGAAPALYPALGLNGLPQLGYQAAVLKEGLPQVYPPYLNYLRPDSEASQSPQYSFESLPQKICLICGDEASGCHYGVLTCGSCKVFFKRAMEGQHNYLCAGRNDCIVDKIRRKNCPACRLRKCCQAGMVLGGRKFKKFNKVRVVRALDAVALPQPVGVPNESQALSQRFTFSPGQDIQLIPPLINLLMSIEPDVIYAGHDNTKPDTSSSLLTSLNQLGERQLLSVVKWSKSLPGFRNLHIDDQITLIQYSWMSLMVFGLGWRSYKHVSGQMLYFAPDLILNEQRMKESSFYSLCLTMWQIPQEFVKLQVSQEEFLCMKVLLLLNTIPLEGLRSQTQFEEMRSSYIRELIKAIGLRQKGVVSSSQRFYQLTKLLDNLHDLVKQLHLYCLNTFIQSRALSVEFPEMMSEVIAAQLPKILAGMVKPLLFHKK
In short: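 Reporter assay, GripTite PR-UAS-bla HEK 293T cells: 16 hr exposure to DMSO-dissolved compounds at 37C, 5% CO2, in steroid-depleted (2% charcoal-stripped FBS) medium; beta-lactamase measured by FRET fluorescence.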

[16] = qHTS assay to identify small molecule antagonists of the TGF-beta/Smad signaling pathway - cell viability counter screen (AID 1346824); also: nearly all actives have a fitted effect of over 50% in size
In short: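 SBE-bla HEK 293T cells, incubated overnight, then compound plus 0.25 ng/mL TGF-beta1 (stock added) for 5 hr at 37 C. Viability was read in the same wells by CellTiter-Glo luminescence after 30 min at room temperature.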

[17] = qHTS assay to identify small molecule agonists of the TGF-beta/Smad signaling pathway (AID 1346859; active = well fitted activation curve with a large enough effect in the signal ratio in the repeat runs, not every such curve was filed as active; the % refers to the signal ratio; also: series mostly up to about 77 µM)
In short: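 Screening used HEK 293T SBE-bla cells at 4,000/well. Test agents: 5 hr, 37 C. Detection: FRET substrate, 2 hr RT, then excitation 405 nm with emissions at 460 and 530 nm.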

[18] = target: Progesterone receptor (Homo sapiens) (UniProt P06401); experiment: qHTS assay to identify small molecule antagonists of the progesterone receptor (PR) signaling pathway (AID 1346795; active = well fitted inhibition curve with a large enough effect in the signal ratio in the repeat runs, not every such curve was filed as active; the % refers to the signal ratio; also: potency is read from the fitted curve at half-maximal effect)
In short: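 Stimulus R5020 at 1 nM final; cells HEK293T PR-UAS-bla; medium with 2% charcoal-stripped FBS; compound exposure 16 hr at 37C, 5% CO2; detection by FRET beta-lactamase substrate, 2 hr, room temperature.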

Compound	Potency [1]	Potency [2]	Potency [3]	Potency [4]	Potency [5]	Potency [6]	Potency [7]	Potency [8]	Potency [9]	Potency [10]	Potency [11]	Potency [12]	outcome [13]	Potency [14]	Potency [15]	Potency [16]	outcome [17]	Potency [18]
N#Cc1c(-c2ccc(Cl)cc2)[nH]c(C(F)(F)F)c1Br	0.969 µM (active)	24.3 µM (active)	inactive	38.6 µM (active)	inactive	inactive	4.33 µM (active)	6.86 µM (active)	inactive	inactive	inactive	0.77 µM (active)						
CCCCCCCCCCCCCC[P+](CCCCCC)(CCCCCC)CCCCCC (tested in a mixture with another compound)	8.63 µM (active)	24.3 µM (active)		27.3 µM (active)	inactive		30.6 µM (active)	27.3 µM (active)	49 µM (active)			3.86 µM (active)	inactive	17.2 µM (active)				
C[C@]12CC[C@H](O)C[C@H]1CC[C@@H]1[C@@H]2C[C@@H](O)[C@]2(C)[C@@H](C3=CC(=O)OC3)CC[C@]12O	inactive	1.09 µM (active)	2.73 µM (active)	0.77 µM (active)			1.72 µM (active)	1.54 µM (active)		inactive	inactive		inactive	inactive	inactive			
COc1cc(C=O)cc2c1[C@H](COC(N)=O)[C@]1(OC(C)=O)ON2C[C@H]2[C@@H]1N2C(C)=O	27.3 µM (active)	inactive		inactive	inactive	inactive			inactive	inactive	inactive	1.93 µM (active)	inactive			inactive	inactive	
CC(=O)Nc1ccc2c(c1)Cc1ccccc1-2	inactive	inactive		inactive	8.77 µM (active)	inactive	inactive		inactive	inactive	inactive	inactive	inactive	inactive	inactive	inactive	inactive	
C[C@@H]1O[C@@H](O[C@H]2C[C@@H](O)[C@]3(CO)[C@H]4[C@H](O)C[C@]5(C)[C@@H](C6=CC(=O)OC6)CC[C@]5(O)[C@@H]4CC[C@]3(O)C2)[C@H](O)[C@H](O)[C@H]1O	inactive	81.9 nM (active) and 94.4 nM (active)	366 nM (active) and 168 nM (active)	46.1 nM (active) and 75 nM (active)	inactive		81.9 nM (active) and 150 nM (active)	116 nM (active) and 168 nM (active)		inactive	inactive			inactive	inactive			
Oc1ccc(C2(c3ccc(O)cc3)c3ccccc3-c3ccccc32)cc1	34.4 µM (active)	48.6 µM (active)		61.1 µM (active)	inactive	inactive	48.6 µM (active)			inactive	inactive		inactive			inactive	inactive	
CCOc1cc(C(C)(C)C)ccc1C1COC(c2c(F)cccc2F)=N1 (centres undefined)	inactive	18.6 µM (active)	inactive	29.5 µM (active)	inactive		37.1 µM (active)		inactive	inactive	inactive			inactive			inactive	23.4 µM (active)
